The full ranking holds about 1,500 compounds; the median of “Excess HSA synergy score (sum over dose matrix of excess over highest single agent)” is about 43, and the lowest 2% start at about -900. The sample as a whole holds a higher share of the lowest values than the screen did.
System: PEO-1
Assay: Excess HSA synergy score (sum over dose matrix of excess over highest single agent) (score (summed % response)); higher = less synergy / more antagonism (negative = synergy)
Settings: 72 h, read-out: viability/apoptosis luminescence (CellTiter-Glo or Caspase3-Glo / not stated per table)
[1] = matrix design: 6x6, 5-fold dilutions (primary screen)

C[C@@H](Oc1cc(-n2cnc3ccc(CN4CCN(C)CC4)cc32)sc1C(N)=O)c1ccccc1C(F)(F)F + CC[C@H](NC(=O)[C@H](C)NC)C(=O)N1C[C@@H](O)C[C@H]1Cc1c(-c2[nH]c3cc(F)ccc3c2C[C@@H]2C[C@H](O)CN2C(=O)[C@H](CC)NC(=O)[C@H](C)NC)[nH]c2cc(F)ccc12 [Birinapant]
Excess HSA synergy score [1]: -274
Excess HSA synergy score (matrix design: 10x10, 9-step dilutions (confirmatory)): -1360

Cn1cc(-c2ccc3nnc(C(F)(F)c4ccc5ncccc5c4)n3n2)cn1 + CC[C@H](NC(=O)[C@H](C)NC)C(=O)N1C[C@@H](O)C[C@H]1Cc1c(-c2[nH]c3cc(F)ccc3c2C[C@@H]2C[C@H](O)CN2C(=O)[C@H](CC)NC(=O)[C@H](C)NC)[nH]c2cc(F)ccc12 [Birinapant]
Excess HSA synergy score [1]: 40.5

COc1cc2ncn(-c3cc(OCc4ccccc4C(F)(F)F)c(C(N)=O)s3)c2cc1OC + CC[C@H](NC(=O)[C@H](C)NC)C(=O)N1C[C@@H](O)C[C@H]1Cc1c(-c2[nH]c3cc(F)ccc3c2C[C@@H]2C[C@H](O)CN2C(=O)[C@H](CC)NC(=O)[C@H](C)NC)[nH]c2cc(F)ccc12 [Birinapant]
Excess HSA synergy score [1]: -51.1

Cc1c(-c2cccc3c(CCCOc4cccc5ccccc45)c(C(=O)O)n(Cc4cccnc4)c23)c(COc2ccc(N3CCN([S+](=O)([O-])N(C)C)CC3)cc2)nn1C + CC[C@H](NC(=O)[C@H](C)NC)C(=O)N1C[C@@H](O)C[C@H]1Cc1c(-c2[nH]c3cc(F)ccc3c2C[C@@H]2C[C@H](O)CN2C(=O)[C@H](CC)NC(=O)[C@H](C)NC)[nH]c2cc(F)ccc12 [Birinapant]
Excess HSA synergy score [1]: 51.7

N#CC(c1ccnc(NCCc2cccnc2)n1)c1nc2ccccc2s1 (stereo unspecified) [JNK Inhibitor V] + CC[C@H](NC(=O)[C@H](C)NC)C(=O)N1C[C@@H](O)C[C@H]1Cc1c(-c2[nH]c3cc(F)ccc3c2C[C@@H]2C[C@H](O)CN2C(=O)[C@H](CC)NC(=O)[C@H](C)NC)[nH]c2cc(F)ccc12 [Birinapant]
Excess HSA synergy score [1]: -67.5

CC(C)c1cc(C(=O)N2Cc3ccc(CN4CCN(C)CC4)cc3C2)c(O)cc1O [Onalespib] + CC[C@H](NC(=O)[C@H](C)NC)C(=O)N1C[C@@H](O)C[C@H]1Cc1c(-c2[nH]c3cc(F)ccc3c2C[C@@H]2C[C@H](O)CN2C(=O)[C@H](CC)NC(=O)[C@H](C)NC)[nH]c2cc(F)ccc12 [Birinapant]
Excess HSA synergy score [1]: 13.4

C[C@@H](O)[C@H](NC(=O)[C@@H]1CSSC[C@H](NC(=O)[C@H](N)Cc2ccccc2)C(=O)N[C@@H](Cc2ccc(O)cc2)C(=O)N[C@H](Cc2c[nH]c3ccccc23)C(=O)N[C@@H](CCCCN)C(=O)N1)C(N)=O + CC[C@H](NC(=O)[C@H](C)NC)C(=O)N1C[C@@H](O)C[C@H]1Cc1c(-c2[nH]c3cc(F)ccc3c2C[C@@H]2C[C@H](O)CN2C(=O)[C@H](CC)NC(=O)[C@H](C)NC)[nH]c2cc(F)ccc12 [Birinapant]
Excess HSA synergy score [1]: 120

Cc1ccc(F)c(NC(=O)Nc2ccc(-c3cccc4[nH]nc(N)c34)cc2)c1 [Linifanib] + CC[C@H](NC(=O)[C@H](C)NC)C(=O)N1C[C@@H](O)C[C@H]1Cc1c(-c2[nH]c3cc(F)ccc3c2C[C@@H]2C[C@H](O)CN2C(=O)[C@H](CC)NC(=O)[C@H](C)NC)[nH]c2cc(F)ccc12 [Birinapant]
Excess HSA synergy score [1]: -40

Cc1cnc(Nc2ccc(F)cc2Cl)nc1-c1c[nH]c(C(=O)N[C@H](CO)c2cccc(Cl)c2)c1 + CC[C@H](NC(=O)[C@H](C)NC)C(=O)N1C[C@@H](O)C[C@H]1Cc1c(-c2[nH]c3cc(F)ccc3c2C[C@@H]2C[C@H](O)CN2C(=O)[C@H](CC)NC(=O)[C@H](C)NC)[nH]c2cc(F)ccc12 [Birinapant]
Excess HSA synergy score [1]: 192

COc1cc2ncn(-c3cc(OCc4ccccc4S(C)(=O)=O)c(C#N)s3)c2cc1OC [IKK-3 Inhibitor IX] + CC[C@H](NC(=O)[C@H](C)NC)C(=O)N1C[C@@H](O)C[C@H]1Cc1c(-c2[nH]c3cc(F)ccc3c2C[C@@H]2C[C@H](O)CN2C(=O)[C@H](CC)NC(=O)[C@H](C)NC)[nH]c2cc(F)ccc12 [Birinapant]
Excess HSA synergy score [1]: 113

CC(C)(C(=O)NCC(F)(F)C(F)(F)F)C(=O)N[C@@H]1C(=O)Nc2ccccc2-c2ccccc21 + CC[C@H](NC(=O)[C@H](C)NC)C(=O)N1C[C@@H](O)C[C@H]1Cc1c(-c2[nH]c3cc(F)ccc3c2C[C@@H]2C[C@H](O)CN2C(=O)[C@H](CC)NC(=O)[C@H](C)NC)[nH]c2cc(F)ccc12 [Birinapant]
Excess HSA synergy score [1]: -141

Cc1ccccc1C(C(=O)NC1CCCCC1)N(C(=O)Cn1ccnc1C)c1cccc(F)c1 (stereo unspecified) + CC[C@H](NC(=O)[C@H](C)NC)C(=O)N1C[C@@H](O)C[C@H]1Cc1c(-c2[nH]c3cc(F)ccc3c2C[C@@H]2C[C@H](O)CN2C(=O)[C@H](CC)NC(=O)[C@H](C)NC)[nH]c2cc(F)ccc12 [Birinapant]
Excess HSA synergy score [1]: 12.3

Cc1ccc(C(=O)Nc2cccc(C(F)(F)F)c2)cc1Nc1nc(-c2cccnc2)nc2c1cnn2C + CC[C@H](NC(=O)[C@H](C)NC)C(=O)N1C[C@@H](O)C[C@H]1Cc1c(-c2[nH]c3cc(F)ccc3c2C[C@@H]2C[C@H](O)CN2C(=O)[C@H](CC)NC(=O)[C@H](C)NC)[nH]c2cc(F)ccc12 [Birinapant]
Excess HSA synergy score [1]: -71.3

CN1CCN(c2cccc(Nc3nc4c(-c5ccc(S(C)(=O)=O)cc5)cccn4n3)c2)CC1 + CC[C@H](NC(=O)[C@H](C)NC)C(=O)N1C[C@@H](O)C[C@H]1Cc1c(-c2[nH]c3cc(F)ccc3c2C[C@@H]2C[C@H](O)CN2C(=O)[C@H](CC)NC(=O)[C@H](C)NC)[nH]c2cc(F)ccc12 [Birinapant]
Excess HSA synergy score [1]: -105

COc1ccc(-c2coc3cc(O)cc(O)c3c2=O)cc1 [Biochanin A] + CC[C@H](NC(=O)[C@H](C)NC)C(=O)N1C[C@@H](O)C[C@H]1Cc1c(-c2[nH]c3cc(F)ccc3c2C[C@@H]2C[C@H](O)CN2C(=O)[C@H](CC)NC(=O)[C@H](C)NC)[nH]c2cc(F)ccc12 [Birinapant]
Excess HSA synergy score [1]: 235

— the supplement of paper PMC7765376
